{"source": "ChEMBL document CHEMBL4513146", "about": "“CO-ADD screening of Karazin Kharkiv National University (Ukraine) compounds”", "note": "Entries with a potency or affinity are not part of this list.", "data": [{"system": "Klebsiella pneumoniae", "details": "Concentration 32 ug.mL-1;; ASSAY_TEST Inhibition of Bacterial Growth; detection method Absorption (OD600); MEDIA CAMHB; plate type 384well; NBS; CORNING #3640; time 18 hr", "units": {"Inhibition": "%"}, "values": [{"smiles": "Cc1ccc(-c2ccc3nn(Cc4ccc5c(c4)OCO5)c(=O)n3n2)cc1C", "Inhibition": 2.14}, {"smiles": "COc1cccc(-n2ccn3c(=O)n(Cc4ccc([N+](=O)[O-])cc4)nc3c2=O)c1", "Inhibition": 8.52}, {"smiles": "COc1ccc(N2CCN(C(=O)Cn3nc4c(Sc5cccc(C)c5)nccn4c3=O)CC2)cc1", "Inhibition": -3.27}, {"smiles": "CCOC(=O)c1ccccc1NC(=O)Cn1nc2c(Oc3cccc(C)c3C)nccn2c1=O", "Inhibition": 7.42}, {"smiles": "Cc1ccc(-c2ccc3nn(Cc4ccc(N5CCCC5=O)cc4)c(=O)n3n2)cc1", "Inhibition": 8.04}, {"smiles": "COc1ccc(NC(=O)c2ccc3nn(CC(=O)N4CCN(c5ccccc5)CC4)c(=O)n3c2)cc1", "Inhibition": 0.73}, {"smiles": "Cc1nnc2ccc(S(=O)(=O)N(Cc3ccccc3Cl)c3cccc(F)c3)cn12", "Inhibition": 7.69}, {"smiles": "Cc1ccc(-c2ccc3nn(CC(=O)NC4CCCCC4)c(=O)n3n2)cc1C", "Inhibition": 13.52}, {"smiles": "Cc1ccc(-c2ccc3nnc(CCC(=O)NCc4ccc(C(C)C)cc4)n3n2)cc1C", "Inhibition": 10.51}, {"smiles": "O=C(Cn1nc2c(SC3CCCCC3)nccn2c1=O)Nc1cccc(Cl)c1", "Inhibition": -2.02}, {"smiles": "CC(C)Cn1c(=O)c2sccc2n2c(=O)n(CC(=O)N3CCC(Cc4ccccc4)CC3)nc12", "Inhibition": -9.43}, {"smiles": "CCc1nnc2ccc(S(=O)(=O)N(Cc3ccccc3F)c3ccc(OC)cc3)cn12", "Inhibition": 7.78}, {"smiles": "Cc1cccc(NC(=O)Cn2nc3c4cc(-c5ccc(Cl)cc5)nn4ccn3c2=O)c1", "Inhibition": 1.22}, {"smiles": "CC(C)(C)OC(=O)N1CCC(NC(=O)CCc2nnc3ccc(-c4ccccc4)nn23)CC1", "Inhibition": 12.09}, {"smiles": "COc1ccc(-n2ccn3c(-c4ccc([N+](=O)[O-])cc4)nnc3c2=O)cc1Cl", "Inhibition": 9.41}, {"smiles": "COc1ccc(NC(=O)Cn2c(=O)c3nnc(C)n3c3ccccc32)cc1Cl", "Inhibition": 11.31}, {"smiles": "Cc1ccc(NC(=O)Cn2nc3ccc(SCc4ccc(Cl)cc4)nn3c2=O)c(C)c1", "Inhibition": 5.23}, {"smiles": "COc1cccc(CN(c2ccc(C)c(F)c2)S(=O)(=O)c2ccc3nncn3c2)c1", "Inhibition": 1.02}, {"smiles": "COc1ccc(NC(=O)Cn2nc3c4c5c(sc4ncn3c2=O)CCCC5)cc1", "Inhibition": 6.74}, {"smiles": "COc1cc(OC)c(NC(=O)Cn2nc3c(Oc4ccccc4)nccn3c2=O)cc1Cl", "Inhibition": -10.94}, {"smiles": "Cc1cccc(C)c1NC(=O)CSc1nnc2c3cc(-c4ccc(F)cc4)nn3ccn12", "Inhibition": -6.3}, {"smiles": "COc1ccc(-c2cc3c4nn(CC(=O)Nc5cccc(C)c5)c(=O)n4ccn3n2)cc1", "Inhibition": 3.49}, {"smiles": "COc1ccc(NC(=O)CSc2nnc3c(=O)n(-c4ccccc4)ccn23)cc1", "Inhibition": 0.2}, {"smiles": "COc1ccc(NC(=O)Cn2nc3c(Oc4ccccc4)nccn3c2=O)cc1", "Inhibition": 8.21}, {"smiles": "COc1cccc(-n2ccn3c(SCC(=O)NCc4ccco4)nnc3c2=O)c1", "Inhibition": 16.06}, {"smiles": "Cc1nnc2c(S(=O)(=O)N(Cc3ccc(F)cc3)c3ccc(Cl)cc3)cccn12", "Inhibition": 5.76}, {"smiles": "CC(C)CCn1c(=O)c2ccc(C(=O)NC3CCCC3)cc2n2c(=O)n(CC#N)nc12", "Inhibition": 12.37}, {"smiles": "CC(C)CCNC(=O)Cn1nc2n(CC(C)C)c(=O)c3sccc3n2c1=O", "Inhibition": 9.99}, {"smiles": "O=C(Cn1nc2c(Sc3cccc(F)c3)nccn2c1=O)Nc1cccc(Br)c1", "Inhibition": 7.1}, {"smiles": "COc1ccccc1-n1ccn2c(SCC(=O)c3ccc(C)cc3C)nnc2c1=O", "Inhibition": 6.45}, {"smiles": "COc1ccc(NC(=O)c2ccc3nn(CC(=O)Nc4ccc(C)c(F)c4)c(=O)n3c2)cc1", "Inhibition": 0.39}, {"smiles": "Cc1cccc(Oc2nccn3c(=O)n(CC(=O)NCCCc4ccccc4)nc23)c1C", "Inhibition": 15.41}, {"smiles": "Cc1cccc(CSc2nnc3c(=O)n(-c4ccc(Br)cc4)ccn23)c1", "Inhibition": -2.02}, {"smiles": "CCC(Sc1nnc2c(=O)n(-c3cccc(OC)c3)ccn12)C(=O)Nc1ccccc1C", "note": "(stereo not given)", "Inhibition": 4.33}, {"smiles": "O=C(CSc1nnc2c(=O)n(-c3ccc(Br)cc3)ccn12)c1c[nH]c2ccccc12", "Inhibition": 21.01}, {"smiles": "O=C(CCc1nnc2c(N3CCCCC3)nc3ccccc3n12)NCc1ccc2c(c1)OCO2", "Inhibition": 14.18}, {"smiles": "CCN(CCCNC(=O)CCc1nnc2ccc(-c3ccccc3)nn12)c1ccccc1", "Inhibition": 9.95}, {"smiles": "Cc1cc(C)c(NC(=O)Cn2nc3c4c5c(sc4ncn3c2=O)CCCC5)c(C)c1", "Inhibition": 7.2}, {"smiles": "CCc1nnc2c(S(=O)(=O)N(Cc3ccccc3F)c3ccc(F)cc3)cccn12", "Inhibition": 2.68}, {"smiles": "COc1ccc(NC(=O)c2ccc3nn(CC(=O)Nc4cccc(OC)c4)c(=O)n3c2)cc1", "Inhibition": 8.13}]}, {"system": "Candida albicans", "details": "Concentration 32 ug.mL-1; ASSAY_TEST Inhibition of Fungal Growth; detection method Absorption (OD530)", "units": {"Inhibition": "%"}, "values": [{"smiles": "Cc1ccc(-c2ccc3nn(Cc4ccc5c(c4)OCO5)c(=O)n3n2)cc1C", "Inhibition": 1.11}, {"smiles": "COc1cccc(-n2ccn3c(=O)n(Cc4ccc([N+](=O)[O-])cc4)nc3c2=O)c1", "Inhibition": 4.1}, {"smiles": "COc1ccc(N2CCN(C(=O)Cn3nc4c(Sc5cccc(C)c5)nccn4c3=O)CC2)cc1", "Inhibition": 1.08}, {"smiles": "CCOC(=O)c1ccccc1NC(=O)Cn1nc2c(Oc3cccc(C)c3C)nccn2c1=O", "Inhibition": 0.56}, {"smiles": "Cc1ccc(-c2ccc3nn(Cc4ccc(N5CCCC5=O)cc4)c(=O)n3n2)cc1", "Inhibition": 1.53}, {"smiles": "COc1ccc(NC(=O)c2ccc3nn(CC(=O)N4CCN(c5ccccc5)CC4)c(=O)n3c2)cc1", "Inhibition": 1.58}, {"smiles": "Cc1nnc2ccc(S(=O)(=O)N(Cc3ccccc3Cl)c3cccc(F)c3)cn12", "Inhibition": 4.75}, {"smiles": "Cc1ccc(-c2ccc3nn(CC(=O)NC4CCCCC4)c(=O)n3n2)cc1C", "Inhibition": 3.29}, {"smiles": "Cc1ccc(-c2ccc3nnc(CCC(=O)NCc4ccc(C(C)C)cc4)n3n2)cc1C", "Inhibition": 5.56}, {"smiles": "O=C(Cn1nc2c(SC3CCCCC3)nccn2c1=O)Nc1cccc(Cl)c1", "Inhibition": 27.21}, {"smiles": "CC(C)Cn1c(=O)c2sccc2n2c(=O)n(CC(=O)N3CCC(Cc4ccccc4)CC3)nc12", "Inhibition": 0.45}, {"smiles": "CCc1nnc2ccc(S(=O)(=O)N(Cc3ccccc3F)c3ccc(OC)cc3)cn12", "Inhibition": 3.86}, {"smiles": "Cc1cccc(NC(=O)Cn2nc3c4cc(-c5ccc(Cl)cc5)nn4ccn3c2=O)c1", "Inhibition": 16.29}, {"smiles": "CC(C)(C)OC(=O)N1CCC(NC(=O)CCc2nnc3ccc(-c4ccccc4)nn23)CC1", "Inhibition": 0.97}, {"smiles": "COc1ccc(-n2ccn3c(-c4ccc([N+](=O)[O-])cc4)nnc3c2=O)cc1Cl", "Inhibition": 5.76}, {"smiles": "COc1ccc(NC(=O)Cn2c(=O)c3nnc(C)n3c3ccccc32)cc1Cl", "Inhibition": 0.53}, {"smiles": "Cc1ccc(NC(=O)Cn2nc3ccc(SCc4ccc(Cl)cc4)nn3c2=O)c(C)c1", "Inhibition": 4.69}, {"smiles": "COc1cccc(CN(c2ccc(C)c(F)c2)S(=O)(=O)c2ccc3nncn3c2)c1", "Inhibition": -0.35}, {"smiles": "COc1ccc(NC(=O)Cn2nc3c4c5c(sc4ncn3c2=O)CCCC5)cc1", "Inhibition": 5.37}, {"smiles": "COc1cc(OC)c(NC(=O)Cn2nc3c(Oc4ccccc4)nccn3c2=O)cc1Cl", "Inhibition": 2.58}, {"smiles": "Cc1cccc(C)c1NC(=O)CSc1nnc2c3cc(-c4ccc(F)cc4)nn3ccn12", "Inhibition": 4.52}, {"smiles": "COc1ccc(-c2cc3c4nn(CC(=O)Nc5cccc(C)c5)c(=O)n4ccn3n2)cc1", "Inhibition": 3.36}, {"smiles": "COc1ccc(NC(=O)CSc2nnc3c(=O)n(-c4ccccc4)ccn23)cc1", "Inhibition": 2.88}, {"smiles": "COc1ccc(NC(=O)Cn2nc3c(Oc4ccccc4)nccn3c2=O)cc1", "Inhibition": 3.81}, {"smiles": "COc1cccc(-n2ccn3c(SCC(=O)NCc4ccco4)nnc3c2=O)c1", "Inhibition": 4.76}, {"smiles": "Cc1nnc2c(S(=O)(=O)N(Cc3ccc(F)cc3)c3ccc(Cl)cc3)cccn12", "Inhibition": 4.67}, {"smiles": "CC(C)CCn1c(=O)c2ccc(C(=O)NC3CCCC3)cc2n2c(=O)n(CC#N)nc12", "Inhibition": 2.41}, {"smiles": "CC(C)CCNC(=O)Cn1nc2n(CC(C)C)c(=O)c3sccc3n2c1=O", "Inhibition": -0.63}, {"smiles": "O=C(Cn1nc2c(Sc3cccc(F)c3)nccn2c1=O)Nc1cccc(Br)c1", "Inhibition": -0.26}, {"smiles": "COc1ccccc1-n1ccn2c(SCC(=O)c3ccc(C)cc3C)nnc2c1=O", "Inhibition": 3.89}, {"smiles": "COc1ccc(NC(=O)c2ccc3nn(CC(=O)Nc4ccc(C)c(F)c4)c(=O)n3c2)cc1", "Inhibition": 10.47}, {"smiles": "Cc1cccc(Oc2nccn3c(=O)n(CC(=O)NCCCc4ccccc4)nc23)c1C", "Inhibition": 0.59}, {"smiles": "Cc1cccc(CSc2nnc3c(=O)n(-c4ccc(Br)cc4)ccn23)c1", "Inhibition": 2.08}, {"smiles": "CCC(Sc1nnc2c(=O)n(-c3cccc(OC)c3)ccn12)C(=O)Nc1ccccc1C", "note": "(stereo not given)", "Inhibition": 0.82}, {"smiles": "O=C(CSc1nnc2c(=O)n(-c3ccc(Br)cc3)ccn12)c1c[nH]c2ccccc12", "Inhibition": 3.35}, {"smiles": "O=C(CCc1nnc2c(N3CCCCC3)nc3ccccc3n12)NCc1ccc2c(c1)OCO2", "Inhibition": 10.16}, {"smiles": "CCN(CCCNC(=O)CCc1nnc2ccc(-c3ccccc3)nn12)c1ccccc1", "Inhibition": 3.75}, {"smiles": "Cc1cc(C)c(NC(=O)Cn2nc3c4c5c(sc4ncn3c2=O)CCCC5)c(C)c1", "Inhibition": 39.7}, {"smiles": "CCc1nnc2c(S(=O)(=O)N(Cc3ccccc3F)c3ccc(F)cc3)cccn12", "Inhibition": 1.99}, {"smiles": "COc1ccc(NC(=O)c2ccc3nn(CC(=O)Nc4cccc(OC)c4)c(=O)n3c2)cc1", "Inhibition": 4.49}]}]}
